Measurements as given in PubChem BioAssay (NCI).
Several values for one entry are separate records, joined by “and”; a condition that tells them apart may be missing. Equal values may be shown once. Compounds without any hit were thinned out: in the full panel of roughly 83,000, 20% have a hit.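 Single-dose data. Exposure time 48 hours. Values below 10 considered active.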 Activity calls are given as the source filed them.

Columns and labels:
Experiment in all cases: NCI-60 one-dose screen, 48 h (100 = growth as untreated, 0 = no growth, -100 = all killed)
Conditions in all cases: 10 µM unless noted
SK-MEL-2 melanoma = test system: SK-MEL-2 melanoma
EKVX NSCLC = test system: EKVX NSCLC
SN12C renal = test system: SN12C renal
UO-31 renal = test system: UO-31 renal
TK-10 renal = test system: TK-10 renal
ACHN renal = test system: ACHN renal
CAKI-1 renal = test system: CAKI-1 renal
CCRF-CEM leukemia = test system: CCRF-CEM leukemia
MOLT-4 leukemia = test system: MOLT-4 leukemia
SR leukemia = test system: SR leukemia
RPMI-8226 leukemia = test system: RPMI-8226 leukemia
OVCAR-8 ovarian = test system: OVCAR-8 ovarian
OVCAR-5 ovarian = test system: OVCAR-5 ovarian
OVCAR-4 ovarian = test system: OVCAR-4 ovarian
SK-OV-3 ovarian = test system: SK-OV-3 ovarian
IGROV1 ovarian = test system: IGROV1 ovarian
OVCAR-3 ovarian = test system: OVCAR-3 ovarian
HS 578T breast = test system: HS 578T breast
NCI/ADR-RES ovarian = test system: NCI/ADR-RES ovarian
A498 renal = test system: A498 renal

Measured: growth

Cc1n[nH]c(=O)n(/N=C\c2c[nH]c3ccccc23)c1=O
inactive: SK-MEL-2 melanoma 104% | EKVX NSCLC 109% | SN12C renal 99.8% | UO-31 renal 60.6% | TK-10 renal 100% | ACHN renal 98.5% | CAKI-1 renal 98.4% | CCRF-CEM leukemia 95.9% | MOLT-4 leukemia 91.6% | SR leukemia 108% | RPMI-8226 leukemia 105% | OVCAR-8 ovarian 102% | OVCAR-5 ovarian 106% | OVCAR-4 ovarian 96.9% | SK-OV-3 ovarian 97.2% | IGROV1 ovarian 102% | OVCAR-3 ovarian 107% | HS 578T breast 108% | NCI/ADR-RES ovarian 106%

COc1cc(C(=O)c2ccc3c(c2)OCO3)cc(OC)c1OC
inactive: EKVX NSCLC 55.7% and 61.5% | SN12C renal 47.1% and 39.5% | UO-31 renal 16.2% and 37.6% | TK-10 renal 31.7% and 27.3% | ACHN renal 39.4% and 48.1% | MOLT-4 leukemia 40.7% and 42.7% | SR leukemia 19.8% and 12% | RPMI-8226 leukemia 29.6% and 34% | OVCAR-8 ovarian 33.9% and 36.5% | OVCAR-4 ovarian 80.8% and 53.9% | SK-OV-3 ovarian 24.2% and 27.7% | IGROV1 ovarian 11.1% and 30.7% | NCI/ADR-RES ovarian 10.9% and 25%
44.6% (inactive) and -28.3% (active): SK-MEL-2 melanoma
19.2% (inactive) and -19.2% (active): HS 578T breast
active: A498 renal 6.18% | OVCAR-3 ovarian -38.3% and -26.6%
4.39% (active) and 24.7% (inactive): CAKI-1 renal

Fc1ccccc1Nc1n[nH]c(=S)s1
inactive: SK-MEL-2 melanoma 116% | EKVX NSCLC 136% | SN12C renal 99.9% | UO-31 renal 95.5% | TK-10 renal 115% | ACHN renal 110% | CAKI-1 renal 113% | A498 renal 94.6% | MOLT-4 leukemia 114% | RPMI-8226 leukemia 110% | OVCAR-8 ovarian 103% | OVCAR-5 ovarian 99.2% | OVCAR-4 ovarian 122% | IGROV1 ovarian 126% | OVCAR-3 ovarian 107% | NCI/ADR-RES ovarian 115%

CC1=CCC2CC1C2(C)C (centres undefined)
inactive: SK-MEL-2 melanoma 88.2% and 108% | EKVX NSCLC 91.7% and 83.2% | SN12C renal 103% and 94.4% | UO-31 renal 89% and 96.1% | TK-10 renal 113% and 119% | ACHN renal 102% and 96.1% | CAKI-1 renal 76.2% and 82.8% | CCRF-CEM leukemia 121% and 114% | MOLT-4 leukemia 96.1% and 96% | SR leukemia 96.9% and 91.4% | RPMI-8226 leukemia 137% and 120% | OVCAR-8 ovarian 97.7% and 95.8% | OVCAR-5 ovarian 80.1% and 74.2% | OVCAR-4 ovarian 112% and 109% | SK-OV-3 ovarian 114% and 99% | IGROV1 ovarian 35.4% | OVCAR-3 ovarian 89.2% and 95.1% | HS 578T breast 81.8% | NCI/ADR-RES ovarian 102% and 81.8%

Cn1c(=O)n(-c2ccc(C(C)(C)C#N)cc2)c2c3cc(-c4cnc5ccccc5c4)ccc3ncc21
13.7% (inactive) and -10.6% (active): OVCAR-3 ovarian
active: SK-MEL-2 melanoma -42.4% | EKVX NSCLC 7.47% and 2.62% | UO-31 renal -14.7% and -16.6% | TK-10 renal -27.5% and -27.4% | ACHN renal 5.22% and 9.17% | CAKI-1 renal 5.77% and -2.85% | A498 renal -46.3% and -44.5% | MOLT-4 leukemia -5.74% and -20.5% | SR leukemia 2.04% and -5.13% | RPMI-8226 leukemia 8.42% | OVCAR-8 ovarian 1.15% and -10.2% | OVCAR-4 ovarian -5.93% and 0.981% | SK-OV-3 ovarian -28.9% and -13% | IGROV1 ovarian -12.3% and -27.9% | NCI/ADR-RES ovarian 1.89% and -0.868%
inactive: SN12C renal 15.6% and 17.1%

O=C(CN1CCN(c2cc3c(cc2F)c(=O)c(C(=O)O)cn3C2CC2)CC1)Nc1ccc(Cl)cc1
inactive: SK-MEL-2 melanoma 94.8% and 106% | EKVX NSCLC 93.4% and 92.3% | SN12C renal 90.1% and 90.6% | TK-10 renal 86.1% and 127% | ACHN renal 53.2% and 84.4% | CAKI-1 renal 67.2% and 77.6% | A498 renal 68.6% and 45.8% | MOLT-4 leukemia 96.5% and 92.7% | SR leukemia 71.1% and 71.4% | RPMI-8226 leukemia 72.2% | OVCAR-8 ovarian 78.8% and 95% | OVCAR-5 ovarian 105% and 96% | OVCAR-4 ovarian 85.3% and 83.2% | SK-OV-3 ovarian 63.4% and 82.2% | IGROV1 ovarian 93.8% and 97.3% | OVCAR-3 ovarian 94.4% and 102% | HS 578T breast 87.7% and 93.6% | NCI/ADR-RES ovarian 101% and 96.9%
7.15% (active) and 16% (inactive): UO-31 renal

N#CC(C#N)=C/C=C/c1cccc([N+](=O)[O-])c1
20.6% (inactive) and -14.1% (active): SK-MEL-2 melanoma
23.1% (inactive) and -10.2% (active): OVCAR-5 ovarian
24% (inactive) and -7.91% (active): IGROV1 ovarian
inactive: OVCAR-4 ovarian 31.9% and 21.2% | SK-OV-3 ovarian 55.6% and 35.8%
10.6% (inactive) and -24.8% (active): CAKI-1 renal
active: SN12C renal -21.7% and -30.1% | UO-31 renal -16.6% and -82.4% | TK-10 renal 7.02% and -19.4% | ACHN renal -22.1% and -59.7% | CCRF-CEM leukemia 2.18% and 1.1% | MOLT-4 leukemia -1.02% and 3.93% | SR leukemia -3.67% and 3.74% | RPMI-8226 leukemia -16.2% and -9.65% | OVCAR-8 ovarian -22.1% and -35.4% | OVCAR-3 ovarian -9.85% and -42.4% | HS 578T breast -9.4% and -4.55% | NCI/ADR-RES ovarian 5.66% and -10.2%
45.5% (inactive) and 2.6% (active): EKVX NSCLC

CC1=NN(c2ccccc2)C(=O)C1C(=O)c1ccccc1 (centres undefined)
inactive: SK-MEL-2 melanoma 96.6% | EKVX NSCLC 95% | SN12C renal 108% | UO-31 renal 90.6% | TK-10 renal 107% | ACHN renal 99.4% | CAKI-1 renal 95.9% | CCRF-CEM leukemia 88.4% | MOLT-4 leukemia 95.8% | SR leukemia 82.7% | RPMI-8226 leukemia 91.9% | OVCAR-8 ovarian 88.4% | OVCAR-5 ovarian 120% | OVCAR-4 ovarian 108% | SK-OV-3 ovarian 112% | IGROV1 ovarian 100% | OVCAR-3 ovarian 102% | NCI/ADR-RES ovarian 101%

NC(=S)N/N=C(\c1ccc(Br)cc1)C1CC1
inactive: SK-MEL-2 melanoma 92.8% | EKVX NSCLC 58% and 68.4% | SN12C renal 89.5% | UO-31 renal 61.4% and 56.8% | TK-10 renal 119% | ACHN renal 95.7% and 93% | CAKI-1 renal 83.7% and 81.4% | A498 renal 99.5% | MOLT-4 leukemia 38% and 45.2% | SR leukemia 87.6% | RPMI-8226 leukemia 71.3% and 60.9% | OVCAR-8 ovarian 83% | OVCAR-5 ovarian 110% and 97.1% | OVCAR-4 ovarian 74.4% | SK-OV-3 ovarian 105% and 97% | IGROV1 ovarian 18.1% and 42.3% | OVCAR-3 ovarian 38.3% and 37.1% | HS 578T breast 96.1% and 98% | NCI/ADR-RES ovarian 74.2% and 57.5%
